Bioassay records (PubChem BioAssay)
VDR inhibitor – Inhibitors of the vitamin D receptor (VDR): qHTS. Vitamin D3 receptor (Homo sapiens), P11473. VDR-SRC2-3 peptide fluorescence polarization, 2 h. Potency, µM, for the others: max response, negative = inhibition, most hits filed as inhibitors. actives 0.93% (n = 400,000). AID 504847, 2011
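Signal is fluorescence polarization, reporting how far test compounds block the interaction of VDR with the SRC2-3 coregulator peptide after a 2 h room-temperature incubation.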
ALOX12 inh – Primary qHTS assay for inhibitors of human arachidonate 12S-lipoxygenase (ALOX12): Round 2; Polyunsaturated fatty acid lipoxygenase ALOX12 (Homo sapiens), P18054; Potency, µM (top dose mostly 108 µM), inactives show top-dose activity change, negative = inhibition, actives largely listed as inhibitors; actives 1.1% (n = 580,000); AID 1671190, 2021; purified 12hLO, xylenol orange hydroperoxide absorbance
Target sequence (P18054 whole entry, looked up): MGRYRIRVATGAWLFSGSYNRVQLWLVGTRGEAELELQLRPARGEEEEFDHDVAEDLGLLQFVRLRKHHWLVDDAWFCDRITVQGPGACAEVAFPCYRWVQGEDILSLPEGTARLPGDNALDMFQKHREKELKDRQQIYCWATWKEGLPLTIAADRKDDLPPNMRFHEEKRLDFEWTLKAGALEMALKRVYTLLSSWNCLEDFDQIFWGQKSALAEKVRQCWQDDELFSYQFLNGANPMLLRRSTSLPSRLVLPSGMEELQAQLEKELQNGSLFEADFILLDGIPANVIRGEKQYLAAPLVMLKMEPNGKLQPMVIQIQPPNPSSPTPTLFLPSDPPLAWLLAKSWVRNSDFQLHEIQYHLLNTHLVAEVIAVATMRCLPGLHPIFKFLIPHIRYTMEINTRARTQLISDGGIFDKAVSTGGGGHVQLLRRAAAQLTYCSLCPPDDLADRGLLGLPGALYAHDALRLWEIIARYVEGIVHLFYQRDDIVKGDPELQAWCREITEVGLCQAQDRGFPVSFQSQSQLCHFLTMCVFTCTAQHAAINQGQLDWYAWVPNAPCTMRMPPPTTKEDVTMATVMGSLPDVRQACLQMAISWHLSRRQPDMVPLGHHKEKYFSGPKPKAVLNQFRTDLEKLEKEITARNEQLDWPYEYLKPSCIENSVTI
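Hydroperoxide product was detected by ferrous iron/xylenol orange as the 573 to 405 nm absorbance ratio. Arachidonic acid at 40 uM (final) was turned over for 30 min at room temperature by 150 nM human 12hLO, pH 7.0 Hepes buffer, after 15 min compound preincubation.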
GCN5L2 inh – qHTS Assay for Inhibitors of GCN5L2 | Histone acetyltransferase KAT2A (Homo sapiens), Q92830 | GCN5L2 HAT assay, ThioGlo1 CoA-SH fluorescence | Potency, µM (series often up to 58.9 µM), for inactives: top-dose activity change, negative = inhibition, most hits filed as inhibitors | actives 0.21% (n = 390,000) | AID 504327, 2011
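GCN5L2 (20 nM) in 50mM HEPES pH 7.5, 0.1mM EDTA, 0.01% Tween-20 preincubated 15 min with compounds at room temperature. Reaction started with H3(1-25) 75uM, acetyl-CoA 70uM, ThioGlo1 50uM; CoA-thiol fluorescence (Ex340/Em540) read at 0 and 20 min.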
PLK1 PBD block – qHTS for Inhibitors of PLK1-PDB (polo-like kinase 1 - polo-box domain): Primary Screen. Potency, µM, without a hit: max response, negative = inhibition, usual class: inhibitors. Plk1 PBD binding of FITC phosphopeptide, fluorescence polarization. actives 2.8% (n = 360,000); note: series mostly up to about 57 µM; nearly all actives have a fitted effect of over 65% in size
* marks the source's active call; other numbers are inactive results; u = inconclusive; x = no result shown; ! = not confirmed by another sample; [ ] = another dose, or the depositor's remark. Hits are enriched below; roughly 3% of the tested compounds scored in any of these assays. Calls come from the whole dose curve; as a rule, active = well fitted curve in the direction sought with a large enough effect; inconclusive = small, poorly fitted or top-dose-only effect, or another doubt; inactive = no such curve, though single readings can be large; an effect the other way counts as inactive or inconclusive. % is set by controls: 0 for no effect and ±100 for the full control effect; potency is the fitted concentration of half-maximal effect.

SMILES	VDR inhibitor	ALOX12 inh	GCN5L2 inh	PLK1 PBD block
CCc1nnc(NS(=O)(=O)c2ccc(NC(=S)NC(=O)c3cccnc3)cc2)s1	-7%	u	1%	-18%
COc1ccc2c(c1)c(C(=O)CNc1nc(C)cs1)c(C)n2C	-2%	8.9µM*	-3%	-9%
CC(Cc1cccs1)NC(=S)Nc1ccc(Cl)c(Cl)c1 (stereo not given)	-6%	32µM*	2%	-10%
Fc1ccc(C2=NNC(=NCc3ccccc3)SC2)cc1F	-7%	-2%	-6%	27µM*
N#Cc1ccc(CCC(=O)O)cc1	x	28µM*	x	x
Cc1nn2c(c1-c1ccccc1[S+](C)(=O)[O-])N(Cc1ccc(C(=O)O)s1)CCC2	x	32µM*	x	x
COc1ccccc1NC(=O)CSc1nc2c(=O)[nH]cnc2n1-c1ccc(C)cc1	x	15%	x	x
Cc1ccc(NC(=O)COC(=O)c2ccc(Cl)c(S(=O)(=O)N3CCCCCC3)c2)c(C)c1	x	-22%	x	x
O=C(N[C@@H]1CN(Cc2ccc(F)cc2F)C[C@H]1CO)c1ccccc1	x	28µM*	x	x
COC(=O)COC(=O)c1ccc(-n2nnnc2SC)cc1	12%	-5%	-15%	-4%
FC(F)(F)c1ccc(Cl)c(N/N=C/c2cccc(OCc3ccccc3)c2)c1	x	7.1µM*	x	x
COCCN1C(=O)c2ccccc2C(C(=O)Nc2ccc(C(C)=O)cc2)C12CCCC2 (stereo not given)	x	-6%	x	x
CCOC(=O)C1=C(CN(CC)Cc2ccccc2)NC(=O)NC1c1ccc(Cl)cc1 (stereo not given)	-9%	22µM*!	-10%	x
CCCCNC(=O)CSc1cc(=O)n(C)c2ccccc12	-2%	0%	-1%	27µM*
O=[N+]([O-])c1ccc(N/N=C/c2cccc(O)c2)cc1	-4%	u	2%	3%
CC[n+]1c(C)ccc2ccccc21	x	16µM*	x	x
CN1C[C@H](NC(=O)NC2(c3ccccc3)CCOCC2)CCC[C@@H](C(=O)NCc2cc(F)cc(F)c2)CC1=O	x	22µM*	x	x
CC(=O)NC(=S)NNC(=O)COc1ccc(Br)cc1	-8%	-14%	-23%	27µM*
CC(C)c1ccc2c(c1)-c1ccccc1S(=O)(=O)N2CC(=O)NCc1cccnc1	x	9%	x	x
CC(C)Oc1ccc(C(=O)CCN2CCOCC2)cc1	45µM*	u	x	u
CN(C)C(=O)CN1CCN(CC2CCCCC2)CC1	x	12%	x	x
O=C(Cn1ccc2cc(Cl)ccc21)N1CCOCC1	x	3%	x	x
Nc1nc(SCC(=O)NCCCO)nc2sc3c(c12)CCC3	11%	21%	-6%	-5%
Cc1cccc(-c2nnc(SCC(=O)NC3CC3)n2C)c1	6%	-11%	-1%	1%
CCOCCCNC(=O)c1cc2cc(S(=O)(=O)N(C)C)ccc2n1CC	x	1%	x	x
SMILES	VDR inhibitor	ALOX12 inh	GCN5L2 inh	PLK1 PBD block
Cc1cccc(NC(=S)NCc2ccc3c(c2)cc(C)n3C)c1C	8%	35µM*	-24%	-18%
COc1ccc(CCNC(=O)c2ccc3c(c2)NC(=O)C(CSCc2cc(C)ccc2C)N3)cc1OC (stereo not given)	x	x	28µM*	x
O=C(NC(=S)Nc1ccc(NC(=O)c2cccs2)cc1)c1ccco1	u	-23%	-2%	19µM*
CC(=O)NC(=S)NNC(=O)COc1ccc([N+](=O)[O-])cc1	-4%	-17%	-5%	21µM*
O=C(O)C(c1c[nH]c2ccccc12)N1CCN(c2ccc(F)cc2)CC1 (stereo not given)	x	-21%	x	x
CC(C)CC(=O)NC(NC(=S)Nc1ccccc1)C(Cl)(Cl)Cl (stereo not given)	u	56%	1%	30µM*
CN1CCN(c2ncc3nc(-c4ccccc4)c(=O)n(Cc4ccc(F)cc4)c3n2)CC1	6%	35µM*	-21%	x
Cn1cc(C(=O)N2CCN(CC(=O)N3CCCC3)CC2)c2ccccc21	x	-44%	x	x
CCCc1c(C)nc2ccc(Cl)cc2c1-c1ccccc1	x	1.8µM*	x	x
